Laboratory results: PubChem BioAssay AID624296 (National Center for Advancing Translational Sciences (NCATS), 2012)
“And” between values parts separate entries of the source, which are not always exact repeats. Equal values may be shown once. Screen size: about 350,000 compounds; about 9,900 (2.8%) were called active. About 15% were inconclusive and are not listed. Calls come from the whole dose curve; as a rule, active = well fitted activation curve with a large enough effect; inconclusive = small, poorly fitted or top-dose-only effect; inactive = no such curve, though single readings can be large or run the other way. Shown is part of a subset that was picked to be rich in actives. Entries that show only a call come without a potency. Where a structure was tested more than once in an assay, its records may differ in their call.

Assay: A quantitative high throughput screen for small molecules that induce DNA re-replication in MCF 10a normal breast cells. Note: nearly all actives have a fitted effect of over 50% in size.
Conditions: MCF 10A DNA re-replication, Hoechst nuclear intensity, 48 h; series mostly up to 46.1 µM
Potency is the fitted concentration of half-maximal effect.

| SMILES | Potency |
| --- | --- |
| COc1cnn(-c2ccc([N+](=O)[O-])cc2)c(=O)c1Cl | 18.4 µM (active) |
| CCC(C)NC(=O)c1ccc(NC(=O)CC2SC(N3CCCCC3)=NC2=O)cc1 (configuration not stated) | inactive |
| CC(C)N(Cc1nnc(-c2ccccc2Br)o1)C(=O)c1cc(Cl)nc2ccccc12 | inactive |
| CC[C@]1(C(=O)OC)[C@H]2C(=O)N(Cc3ccccc3)C(=O)[C@H]2[C@H]2CN=C(SCc3ccc(Cl)cc3)N21 | inactive |
| Cc1cc(C(=O)N/N=C/c2ccccc2[N+](=O)[O-])c(C)o1 | inactive |
| CCOc1ccc(-n2c(SCC(=O)OC)nc3sc4c(c3c2=O)CCN(C)C4)cc1 | inactive |
| N#Cc1c(C(F)(F)F)cc(-c2ccc(Cl)cc2)nc1SCC(=O)O | inactive |
| Cc1ccc(NC(=O)c2sc3nc(N)c(C#N)cc3c2N)cc1 | inactive |
| CC1CCC(CN2CCN=C2N(C)C)CC1 (configuration not stated) | inactive |
| CC/C(=N\NC(=O)c1ccccc1Cl)c1ccc(Br)s1 | inactive |
| COC(=O)Nc1nc2ccc(Sc3ccccc3)cc2[nH]1 | 904 nM (active) and 1.16 µM (active) |
| COc1cccc(NC(=O)[C@H](Cc2c[nH]c3ccccc23)NC(=O)[C@@H]2Cc3ccccc3CN2)c1 | 18.4 µM (active) |
| COc1ccc(OCCCON2C(=O)c3ccccc3C2=O)cc1 | inactive |
| CCOc1cc(N2CCOCC2)c(OCC)cc1NC(=O)c1cc(C)nc2ccccc12 | inactive |
| Cc1cccc(NS(=O)(=O)c2ccc(C)c(C(=O)NCC(c3ccccc3)N(C)C)c2)c1 (configuration not stated) | inactive |
| CC(C)N(C(=O)c1ccc(-c2ccccc2F)cc1)C(C)C | inactive |
| Cc1onc(-c2ccccc2Cl)c1C(=O)OCC(=O)c1ccccc1 | 16.4 µM (active) |
| CCOc1ccccc1NC(=O)CCc1ccc(C)o1 | inactive |
| CCOC(=O)c1cc(C#N)c(N2CCCCC2)nc1-c1ccccc1 | 13 µM (active) |
| CC(NC(=O)COC(=O)CCC(=O)c1ccc(Cl)cc1)c1ccccc1 (configuration not stated) | inactive |
| CCC(=O)Nc1ccc2nn(-c3ccc(F)cc3)nc2c1 | inactive |
| COc1ccc(NC(=O)Nc2cccc3cccnc23)cc1 | inactive |
| CCN1CCC2(CC1)N=C(c1ccc(F)cc1)C(=S)N2C(=O)c1ccc(C)cc1 | 13 µM (active) |
| O=C1c2ccccc2C(=O)C1c1ccccc1F | inactive |
| COC(C/C=C/C(=O)[C@@H](C)OCc1ccccc1)OC | 18.4 µM (active) |
| Cc1onc(-c2c(F)cccc2Cl)c1C(=O)N(C)CC(=O)Nc1cccc(F)c1 | inactive |

| SMILES | Potency |
| --- | --- |
| C=C(C)CNc1cc(S(=O)(=O)N2CCOCC2)ccc1Oc1ccccc1 | inactive |
| Cc1nn(Cc2ccccc2)c(C)c1C(=O)N1CCN(CC(=O)Nc2ccccc2Cl)CC1 | inactive |
| CC(=O)c1ccc(NC(=O)c2sc3nc4n(c(=O)c3c2C)CCCCC4)cc1 | inactive |
| CCc1ccc(CN(C)C(C)C(=O)Nc2ccc(S(=O)(=O)N3CCCC3)cc2)cc1 (configuration not stated) | inactive |
| CCOc1cc(N2CCOCC2)c(OCC)cc1NC(=O)COc1cccc2cccnc12 | 15.8 µM (active) |
| Cc1ccc(SC(CC(=O)c2ccc(C(C)(C)C)cc2)C(=O)O)cc1 (configuration not stated) | 7.31 µM (active) |
| CC(=O)c1ccc(OCCN2CCOCC2)cc1 | inactive |
| O=C(NC1CCCCCC1)c1cccnc1Sc1ccc(Cl)cc1 | 18.4 µM (active) |
| NC(=O)C1CCN(C(=O)c2ccc(F)c(S(=O)(=O)N3CCOCC3)c2)CC1 | inactive |
| O=[N+]([O-])c1ccc(O)c(/C=N/Nc2ccccc2[N+](=O)[O-])c1 | inactive |
| CN(C(=O)CSc1cccc[n+]1[O-])C1CCCCC1 | inactive |
| O=C(Nc1ccc2ccccc2c1[N+](=O)[O-])c1ccccc1 | inactive |
| O=C(COc1ccc(F)cc1Br)NCC1COc2ccccc2O1 (configuration not stated) | inactive |
| CC1CC(=O)Nc2ccccc2N1C(=O)COc1ccc2cc(Br)ccc2c1 (configuration not stated) | inactive |
| COc1cc(/C=N/NC(=O)Cc2ccccc2)cc(OC)c1OC | inactive |
| O=C(CSc1n[nH]c(=O)n1-c1ccccc1)Nc1ccccc1C(F)(F)F | inactive |
| Nc1cc(N)nc(SCC(=O)Nc2cccc(S(=O)(=O)N3CCCCC3)c2)n1 | inactive |
| CCOc1ccccc1/C=N/Nc1nc2ccccc2o1 | inactive |
| COc1ccc(OC(C)C(=O)NCCc2nc3ccccc3[nH]2)cc1 (configuration not stated) | inactive |
| COC(=O)[C@]1(C)N[C@H](CN(C)C(=O)c2ccc(C(C)(C)C)cc2)[C@@H]2C(=O)N(C)C(=O)[C@@H]21 | inactive |
| O=C(NCCC1CCCCN1S(=O)(=O)c1cccs1)C(=O)Nc1ccc(F)cc1F (configuration not stated) | 11.6 µM (active) |
| CN(C(=O)c1cccc(NC(=O)Cc2ccc(NC(=O)C3CCCN(C(=O)C4CCCC4)C3)cc2)c1)C1CCC1 (configuration not stated) | inactive |
| Cc1ccc(S(=O)(=O)c2c(COC(=O)c3cccc(Cl)c3)c(-c3ccccc3)nn2C)cc1 | inactive |
| CN(c1ccccc1)S(=O)(=O)c1ccc(Cl)c(C(=O)OCC(=O)NCc2ccco2)c1 | inactive |
| S=c1[nH]nc(COc2ccccc2)n1-c1ccccc1 | inactive |
| CCN(CC)c1ccc(NC(=O)c2ccc(Cl)nc2)cc1 | 5.8 µM (active) |

| SMILES | Potency |
| --- | --- |
| CCCCN(C(=O)c1cccc(N2C(=O)c3ccccc3C2=O)c1)c1c(N)n(CCCC)c(=O)[nH]c1=O | inactive |
| Cn1c(=O)c2c(SCC(=O)N3CCOCC3)nc(C3CC3)nc2n(C)c1=O | inactive |
| O=C(CP(=O)(c1ccccc1)c1ccccc1)N1CCOCC1 | inactive |
| COC(=O)c1cn(C(=O)c2ccc(Cl)cc2)c2ccccc12 | inactive |
| Cc1csc(=O)n1CC(=O)Nc1ccc(S(C)(=O)=O)cc1 | inactive |
| COc1ccc(CC(=O)NC(C)c2ccc(Cl)c(Cl)c2)cc1S(=O)(=O)N1CCOCC1 (configuration not stated) | inactive |
| Fc1ccccc1COc1ccccc1CNCc1ccncc1 | 3.26 µM (active) |
| COc1ccc(CCNC(=O)COC(=O)c2cnc(Cl)c(Cl)c2)cc1 | inactive |
| CCCOc1ccc(Cn2ccnc2)cc1[N+](=O)[O-] | inactive |
| COc1cc(OC)cc(-c2c(-c3cccs3)c3cc(-c4ccc(OC)nc4)ccc3n2C)c1 | inactive |
| OCC1(CCc2ccccc2)CCN(Cc2ccc3nsnc3c2)CC1 | inactive |
| O=C(NCC1CCCO1)c1cc(-c2ccccc2)nc2ccccc12 (configuration not stated) | inactive |
| Cc1ccc(CNC(=O)COc2ccc(S(=O)(=O)NC(C)C)cc2)cc1 | inactive |
| Cc1ccc(O)c(CNc2nc3ccccc3[nH]2)c1 | inactive |
| CC(=O)Nc1ccc(OCC(=O)NCc2ccc(C)cc2)cc1 | 1.16 µM (active) |
| Cn1nc(-c2ccccc2)c(CO)c1Sc1ccccc1 | inactive |
| O=C1c2ccccc2C(=O)N1CCCCCCN1C(=O)c2ccccc2C1=O | inactive |
| CCOC(=O)C(=CNc1cccc(C)n1)C(=O)OCC | inactive |
| CCc1ccc2c(c1)C1(NN=C(c3ccccc3)S1)C(=O)N2 (configuration not stated) | 18.4 µM (active) |
| C(=N/Nc1cc(N2CCOCC2)nc(N2CCOCC2)n1)/c1ccccc1 | 23.1 µM (active) |
| C=CCNC(=O)c1csc(-c2ccccc2)n1 | inactive |
| COC(=O)Cc1csc(/N=C/c2c(O)n(-c3cccc(C(F)(F)F)c3)c(=O)c3ccccc23)n1 | inactive and 3.26 µM (active) |
| O=C(Nc1cccc2ncccc12)c1ccc(-c2ccc(Cl)cc2Cl)o1 | inactive |
| O=C(CN1C(=O)COc2ccccc21)Nc1ccc(F)cc1 | 20.6 µM (active) |
| CCc1ccccc1OCC(=O)Nc1ccc2c(c1)OCCO2 | inactive |
| CC1C(=O)N(Cc2ccccc2)c2ccccc2N1C(=O)c1ccccc1 (configuration not stated) | inactive |

| SMILES | Potency |
| --- | --- |
| COc1ccc(CC(=O)N[C@@H]2c3cc(OC)c(OC)cc3C[C@H]2OCc2ccccc2)cc1 | inactive |
| Cc1cccc(NC(=S)NC(=O)c2ccc(Br)o2)c1 | inactive |
| Cc1ccccc1-n1c(C)cc(/C=N/NC(=O)c2ccc(CN3CCOCC3)cc2)c1C | inactive |
| CC(=O)c1ccc(Oc2cc(C)nc(-n3nc(C)cc3C)n2)cc1 | 4.11 µM (active) |
| O=C(/C=C\c1ccc2c(c1)OCO2)NC1(C(=O)Nc2ccc3c(c2)OCCO3)CCCCC1 | inactive |
| O=C(CN1CCN(C2CCS(=O)(=O)C2)CC1)N1N=C(c2ccc(Cl)cc2)CC1c1ccco1 (configuration not stated) | inactive |
| Cc1ccc(SCC(=O)N2CCN(c3ccc(F)cc3)CC2)cc1 | inactive |
| Cc1cc(-c2cccs2)nc(-n2cccc2)n1 | inactive |
| COc1cc(/C=C(\C#N)C(=O)Nc2ccc3ccccc3c2)c([N+](=O)[O-])cc1OC | inactive |
| CC1=CC(C)(C)Nc2ccc(OC(=O)CN3C(=O)C4CCCCC4C3=O)cc21 (configuration not stated) | 7.31 µM (active) |
| CC(Nc1ccc([N+](=O)[O-])cc1[N+](=O)[O-])c1ccccc1 (configuration not stated) | inactive |
| COC(=O)C1=C(C)N(Cc2ccccc2)C(=NCCCOC(C)C)N[C@H]1c1ccccc1 | inactive |
| S=c1[nH]nc(-c2ccncc2)n1/N=C/c1ccccc1Cl | inactive |
| COc1ccc(CN2CN(C(C)C)CSC2=S)cc1 | 5.17 µM (active) |
| C=CCOC(=O)C1=C[C@@H](c2ccc3c(c2)OCO3)C[C@@H](OCCCCO)O1 | inactive |
| COc1cc(/C=N/NC(=O)c2ccccc2)ccc1OS(=O)(=O)c1ccccc1 | inactive |
| N#CC(Cc1cc2ccccc2n1S(=O)(=O)c1ccccc1)OCc1ccccc1 (configuration not stated) | inactive |
| O=C1CSc2ccc(C(=O)NCc3ccccn3)cc2N1 | inactive |
| COC1=CC(=O)OC(c2ccc(OC)cc2)C1 (configuration not stated) | inactive |
| O=C(N[C@H]1C/C=C\C(c2cccc(F)c2)N(Cc2ccccc2)C(=O)C1)OCC1c2ccccc2-c2ccccc21 (some centres not stated) | inactive |
| N#CCc1c[nH]c2ccc([N+](=O)[O-])cc12 | inactive |
| CC(=O)Nc1ccc(NC(=O)CN2CCCC(C)C2)c(Cl)c1 (configuration not stated) | inactive |
| C#CCOCCOCCOCCNc1nc(N2CCN(C(=O)Cn3cc(CCCCN)nn3)CC2)nc(N2CCN(C(=O)[C@H](CCCCN)n3cc(CCC(=O)O)nn3)CC2)n1 | inactive |
| CC1O[C@H](OC2C(COC3OC(CO)C(O)[C@H](O)C3O)OC(OC3CC[C@]4(C)C(CC[C@@]5(C)[C@@H]4C=C[C@]46OC[C@@]7(CCC(C)(C)C[C@H]74)C(O)C[C@@]56C)C3(C)C)C(O)C2O)C(O)C(O)C1O (some centres not stated) | inactive |
